Experimental data as given in PubChem BioAssay AID504339 (National Center for Advancing Translational Sciences (NCATS), 2011).
In all, about 390,000 compounds went through this assay and about 17,000 (4.4%) were called active. Inconclusive results (about 8%) are left out. Calls come from the whole dose curve; as a rule, active = well fitted inhibition curve with a large enough effect; inconclusive = small, poorly fitted or top-dose-only effect; inactive = no such curve, though single readings can be large or run the other way. For the sample, actives were picked, then their nearest neighbours and some compounds at random.

Target: Lysine-specific demethylase 4A (Homo sapiens) (UniProt O75164)
Assay: qHTS Assay for Inhibitors of JMJD2A-Tudor Domain; note: nearly all actives have a fitted effect of over 50% in size
Details: AlphaScreen JMJD2A-Tudor / H3K4me3 peptide binding; series mostly up to 114 µM; activity change, negative = inhibition: at the top concentration
Description: JMJD2A is a jumonji-domain-containing lysine demethylase that uses Fe(II) together with 2-OG to effect oxidative demethylation of histones. Methylation is one of many […] modification that affect epigenetic transcription. […] It is proposed that the functions of JmjD2A binding to the histones, is to maintain marks after they are installed and to spread the modifications by […], establishing a self-propagating cycle for rapid methylation over a large area of chromatin. […] Thus, small molecule targeting of the JMJD2A-tudor domain interaction with its target methylhistone mark is expected to enable sophisticated experiments probing the fine regulatory pathways leading to selective demethylation of a given methyllysine locus based on the methylation state of adjacent histone marks. A quantitative high throughput AlphaScreen has been developed to identify small molecule inhibitors based on a protocol published by NCGC and SGC [4].
Although AlphaScreen has significant advantages with its utility in a variety of epigenetic target assays, the primary screening data provided in this deposition should be used with caution due to the prevalence of screening artifacts. The top compound concentration tested was high (>100uM) in this assay, which increases number of actives and potential artifacts. An AlphaScreen counterscreen is highly recommended to be run against any putative actives to eliminate non-specific artifacts. Alternatively, one can use other AlphaScreen assays in PubChem to filter out promiscuous hits.
[1] Lee, J. et al. Distinct binding modes specify the recognition of methylated histone H3K4 and H4K20 by JMJD2A-tudor. Nat Struct Mol Biol. 15(1); 109-11. 2008. PMID: 18084306
[2] Yasgar, et al. Compound Management for Quantitative High-Throughput Screening. JALA. 2008 Apr;13(2):79-89. PMID: 18496600
[3] Inglese, et al. Quantitative high-throughput screening: a titration-based approach that efficiently identifies biological activities in large chemical libraries. Proc Natl Acad Sci. 1;103(31):11473-8. 2006. PMID: 16864780
[4] Quinn et al. A homogeneous method for investigation of methyl-dependent protein-protein interactions in epigenetics. Nucleic Acids Res., 38(2):e11. 2010. PMID: […]
[5] Baell,Holloway. New substructure filters for removal of pan assay interference compounds (PAINS) from screening libraries and for their exclusion in bioassays. J Med Chem. 53(7):2719-40. 2010. PMID: 20131845
NIH Molecular Libraries Probe Production Network [MLPCN]
NIH Chemical Genomics Center [NCGC]
Structural Genomics Consortium (SGC)
To each well of a 1,536w plate, 2ul of JMJD2A-Tudor (final 100nM) and 1ul biotinylated histone peptide methylated at Lys4 [b-H3(1-18)K4me3] (final 50nM) were added in 1x PBS buffer, pH 7.4, containing 0.01% Tween-20, using a nanoliter dispenser. Formation of a protein-peptide complex proceeded at room temperature for 30 min. A Kalypsys pin-tool transferred 23nl of library compound solution in DMSO to each well. Following a 30 min incubation of the protein-peptide complex with compounds at room temperature, a mixture of 40 µg/mL each streptavidin-coated donor and nickel chelate acceptor AlphaScreen beads (final 10 µg/mL) was added in a 1ul dispense for a final volume of 4ul, followed by a brief centrifugation (1000 rpm, 1 min). Plates were incubated protected from the light for 20 min at room temperature. Microplates were then read on an EnVision multilabel plate reader using the 1,536 plate HTS AlphaScreen aperture (excitation time 80 ms, measurement time 240 ms).
% is set by controls: 0 for no effect and ±100 for the full control effect; potency is the fitted concentration of half-maximal effect.

Chain of Lysine-specific demethylase 4A (Homo sapiens) (O75164 whole entry, looked up, the tested form may be a part): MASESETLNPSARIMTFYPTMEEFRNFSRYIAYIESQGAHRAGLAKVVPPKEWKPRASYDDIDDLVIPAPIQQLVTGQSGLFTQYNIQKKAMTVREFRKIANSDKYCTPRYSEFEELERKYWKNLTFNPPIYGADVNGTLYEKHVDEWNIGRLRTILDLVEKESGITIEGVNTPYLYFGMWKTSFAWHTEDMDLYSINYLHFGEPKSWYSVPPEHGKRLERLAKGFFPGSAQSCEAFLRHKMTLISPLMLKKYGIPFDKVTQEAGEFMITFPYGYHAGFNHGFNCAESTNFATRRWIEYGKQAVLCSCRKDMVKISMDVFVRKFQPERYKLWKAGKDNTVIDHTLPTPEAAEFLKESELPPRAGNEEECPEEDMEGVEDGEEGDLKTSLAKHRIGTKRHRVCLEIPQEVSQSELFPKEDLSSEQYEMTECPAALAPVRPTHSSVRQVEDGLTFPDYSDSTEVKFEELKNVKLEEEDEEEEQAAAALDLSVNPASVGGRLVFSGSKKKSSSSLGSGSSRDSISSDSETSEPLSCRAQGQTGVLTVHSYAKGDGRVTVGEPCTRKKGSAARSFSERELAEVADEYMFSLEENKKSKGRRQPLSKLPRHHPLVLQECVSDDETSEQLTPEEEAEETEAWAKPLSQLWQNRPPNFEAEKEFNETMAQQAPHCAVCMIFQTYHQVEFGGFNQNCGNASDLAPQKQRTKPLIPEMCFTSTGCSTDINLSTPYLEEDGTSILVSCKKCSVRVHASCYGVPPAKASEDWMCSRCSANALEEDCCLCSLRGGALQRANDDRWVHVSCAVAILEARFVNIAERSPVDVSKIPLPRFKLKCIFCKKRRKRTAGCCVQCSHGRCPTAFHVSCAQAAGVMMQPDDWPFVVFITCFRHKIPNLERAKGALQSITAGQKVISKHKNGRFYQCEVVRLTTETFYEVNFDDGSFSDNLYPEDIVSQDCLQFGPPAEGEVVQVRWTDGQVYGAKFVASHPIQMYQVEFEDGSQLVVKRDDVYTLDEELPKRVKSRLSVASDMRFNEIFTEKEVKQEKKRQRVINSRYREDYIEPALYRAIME

Row | Structure (SMILES) | Potency | activity change, negative = inhibition
1 | S=P(c1ccccc1)(c1ccccc1)c1c(-c2ccccc2)[nH]c2ccccc12 | – | -27.2% (inactive)
2 | Cc1cccc(-n2c(O)c(/C=N/N3CCOCC3)c(=O)[nH]c2=S)c1 | – | -3.47% (inactive)
3 | CC1CC=CCC12C(=O)NC(=S)NC2=O (stereo not given) | – | -2.78% (inactive)
4 | O=P1(Oc2ccccc2)CC(O)C(O)C(COCc2ccccc2)O1 (stereo not given) | – | -14.5% (inactive)
5 | CNP1(NC)=Nc2nn(-c3ccccc3)c(N)c2C(c2ccccc2)=N1 | – | -14.5% (inactive)
6 | OC(CNC1CCCCC1)c1ccccc1 (stereo not given) | – | -6.35% (inactive)
7 | C/C(CCc1c[nH]c2ccccc12)=N\O | – | -5.13% (inactive)
8 | c1cncc(CNCCc2c[nH]c3ccccc23)c1 | – | -11.6% (inactive)
9 | COC(=O)C1=C(c2ccccc2)C[C@@H]2CC[C@H]1N2C(=O)N1CCCCC1 | – | -13.1% (inactive)
10 | CCC(C)n1c(O)c(/C=N/Nc2nc3c(c(=O)n(C)c(=O)n3C)n2C)c(=O)[nH]c1=S (stereo not given) | 79.4 µM (active) | –
11 | COc1ccc(CNCCc2ccc3c(c2)OCO3)c(OC)c1OC | 89.1 µM (active) | –
12 | O=C1NC(=O)N(c2ccccc2)C(=O)/C1=C/c1ccc([N+](=O)[O-])s1 | 56.2 µM (active) | –
13 | CCC(=O)c1ccc(OCC(=O)N2CCN(CC(=O)Nc3ccc(C)cc3)CC2)cc1 | – | 21.2% (inactive)
14 | c1cc2c(cc1[C@H]1OC[C@H]3[C@@H]1CO[C@@H]3c1ccc3c(c1)OCO3)OCO2 | – | -20.7% (inactive)
15 | COC(=O)C1=C(c2ccc(Cl)c(C(F)(F)F)c2)C[C@@H]2CC[C@H]1N2C(=O)NC1CC1 | – | -5% (inactive)
16 | CCCC[N+]1(C)C2CC(OC(=O)C(CO)c3ccccc3)CC1C1OC12 (stereo not given) | – | -1.44% (inactive)
17 | CCN1CC2C3CCC(C)(O3)C2C1 (stereo not given) | – | -21.9% (inactive)
18 | O=C1C2(Cl)C3(Cl)C4(Cl)C(Cl)(Cl)C5(Cl)C3(Cl)C1(Cl)C5(Cl)C24Cl (stereo not given) | – | -25.5% (inactive)
19 | CCOc1cc(N2CCOCC2)c(OCC)cc1NC(=O)C1=NN(c2cccc(C)c2)C(=O)CC1 | 50.1 µM (active) | –
20 | CC1([N+](=O)[O-])COP(=O)(Nc2ccc(F)cc2)OC1 (stereo not given) | – | -4.86% (inactive)
21 | CC/C(=N\NC(=O)c1ccccc1O)c1c(O)n(Cc2ccccc2)c(=O)[nH]c1=O | – | -0.735% [at 11.4 µM] (inactive)
22 | C[C@@]1([C@@H](NP(=O)(c2ccccc2)c2ccccc2)c2ccccc2)C[C@H]1CCO | – | -5.04% (inactive)
23 | c1ccc(CC2CCCCN2)cc1 (stereo not given) | – | -17.5% (inactive)
24 | COc1ccccc1N=C1SCCCN1C | 56.2 µM (active) | –
25 | Cn1c(O)c(C=NCCN2CCNCC2)c(=O)n(C)c1=O | – | -6.87% [at 57.1 µM] (inactive)
26 | CC1CCCCN1Cc1cccnc1 (stereo not given) | 8.91 µM (active) | –
27 | Cc1cc(-c2n[nH]c(=S)n2-c2ccc(C)c(C)c2)no1 | 3.16 µM (active) | –
28 | CCN1C(=O)NC(=O)C2(CCCC2)C1=O | – | -12.5% (inactive)
29 | O=C1NC(=O)C(Cc2ccccc2)C(=O)N1 | – | -8.28% (inactive)
30 | O=C(c1ccccc1[N+](=O)[O-])N1CCC2(CC1)OCCO2 | – | -6.21% (inactive)
